High-throughput results deposited in PubChem BioAssay by National Center for Advancing Translational Sciences (NCATS).
Most compounds without a hit are left out; they make up all but 11% or so of the library.
FLuc inh: blocks purified firefly luciferase enzyme activity; Potency, µM (doses to about 115 µM), usual class: inhibitors; 76,000 tested, 2.5% active; P08659; purified P. pyralis luciferase, luminescence, biochemical; note: nearly all actives have a fitted effect of over 65% in size
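Biochemical qHTS: compound (6-point titration) added to 10uM D-luciferin plus 10uM ATP in Tris acetate pH 7.5 buffer with Mg, Tween-20 and BSA, then purified enzyme at 10nM; light output imaged.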
NIH3T3 tox: kills NIH 3T3 cells. NIH 3T3 viability, CellTiter-Glo ATP luminescence, 48-72 h. Potency, µM (highest dose often 96.7 µM), for inactives: top-dose activity change, negative = cytotoxicity, usual class: inhibitors. 94,000 tested, 4.3% active. AID 1345082; note: nearly all actives have a fitted effect of over 55% in size
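Cytotoxicity is measured as loss of cellular ATP: NIH 3T3 cells (400/well) are exposed to compound for 48 or 72 hr at 37 °C, then CellTiter-Glo luminescence is imaged after 10 min at room temperature.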
NPR1 antag: human Npr1 receptor antagonism; 76,000 tested, 1.6% active; P16066; HEK293 hNpr1 GloSensor cGMP, ANP-stimulated luminescence; Potency, µM (series often up to 46.3 µM), inactives show at the top dose activity change, negative = inhibition, most hits filed as inhibitors; calls by dose curve; note: nearly all actives have a fitted effect of over 60% in size
Target sequence (P16066 whole entry, looked up): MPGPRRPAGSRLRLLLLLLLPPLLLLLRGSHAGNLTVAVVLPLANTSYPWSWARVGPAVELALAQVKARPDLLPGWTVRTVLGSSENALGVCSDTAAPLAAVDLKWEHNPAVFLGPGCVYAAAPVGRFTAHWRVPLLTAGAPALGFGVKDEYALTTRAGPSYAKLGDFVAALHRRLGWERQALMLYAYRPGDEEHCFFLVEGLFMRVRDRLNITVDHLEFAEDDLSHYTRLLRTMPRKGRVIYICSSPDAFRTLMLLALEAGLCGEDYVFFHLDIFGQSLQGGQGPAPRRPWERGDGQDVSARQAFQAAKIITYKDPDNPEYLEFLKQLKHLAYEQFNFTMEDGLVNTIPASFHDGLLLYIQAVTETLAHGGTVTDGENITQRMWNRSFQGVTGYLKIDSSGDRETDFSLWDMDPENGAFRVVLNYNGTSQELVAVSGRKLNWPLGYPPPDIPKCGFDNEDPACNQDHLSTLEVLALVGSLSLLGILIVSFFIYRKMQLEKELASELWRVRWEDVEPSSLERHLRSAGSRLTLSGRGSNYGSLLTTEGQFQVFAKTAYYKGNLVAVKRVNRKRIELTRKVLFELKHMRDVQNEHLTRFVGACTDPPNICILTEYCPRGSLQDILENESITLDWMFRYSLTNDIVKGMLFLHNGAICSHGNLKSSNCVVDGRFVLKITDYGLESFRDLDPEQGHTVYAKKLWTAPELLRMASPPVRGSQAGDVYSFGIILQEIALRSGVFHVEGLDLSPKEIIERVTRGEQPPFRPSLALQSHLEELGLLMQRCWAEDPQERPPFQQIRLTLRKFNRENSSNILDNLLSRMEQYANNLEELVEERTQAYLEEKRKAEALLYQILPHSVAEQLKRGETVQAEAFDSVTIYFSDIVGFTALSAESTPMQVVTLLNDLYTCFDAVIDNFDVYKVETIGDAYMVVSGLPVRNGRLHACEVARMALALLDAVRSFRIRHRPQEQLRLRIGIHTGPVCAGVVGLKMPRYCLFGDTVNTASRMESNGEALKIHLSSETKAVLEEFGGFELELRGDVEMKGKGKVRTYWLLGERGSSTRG
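HEK293 cells stably expressing human Npr1 and cGMP GloSensor pGS-40F, loaded 2 h with 2% GloSensor reagent, given compound 30 min at room temperature. Luminescence read before and 20 min after 0.1 nM hNppA.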
HEK293 tox: HEK 293 cell cytotoxicity; 94,000 tested, 6.6% active; Potency, µM (highest dose often 115 µM), for inactives: top-dose activity change, negative = cytotoxicity, usual class: inhibitors; HEK 293 viability, ATP luminescence (CellTiter-Glo), 48-72 h; AID 1345083; note: nearly all actives have a fitted effect of over 60% in size
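250 HEK 293 cells/well; compound by pintool; incubated 48 or 72 hr at 37 degree Celsius; CellTiter-Glo added, 10 min RT, luminescence imaged.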
An asterisk follows results filed as active; i = inactive; ? = inconclusive; / = no result shown; ! = a repeat was not active; [ ] = dose if it differs, or a comment. Unless noted, calls come from the whole dose curve; as a rule, active = well fitted curve in the direction sought with a large enough effect; inconclusive = small, poorly fitted or top-dose-only effect, or another doubt; inactive = no such curve, though single readings can be large; an effect the other way counts as inactive or inconclusive. % is set by controls: 0 for no effect and ±100 for the full control effect; potency is the fitted concentration of half-maximal effect.

SMILES	FLuc inh	NIH3T3 tox	NPR1 antag	HEK293 tox
c1cc(N2CCCCC2)ccc1-c1n[nH]c(C2CCOC2)n1 (centres undefined)	6.31µM*	?	-29.2%	-10.6%
Clc1ccc(C2Cn3nnc(-c4noc(C5CCCC5)n4)c3CO2)cc1 (centres undefined)	i	-12.1%	-22.5%	?
Cn1cc(CN2C[C@H](C(=O)Nc3ccccc3)C[C@H]2c2cccc(C(F)(F)F)c2)cn1	i	?	1.3%[70.6 µM]	?
O=C1CCN(Cc2ccncc2)CCCC(C(=O)NCc2cccc(C(F)(F)F)c2)CCN1 (centres undefined)	i	-9.9%	-0.5%	-5.7%
CC1(C(=O)NCCN2CCCCC2)CCCCC(=O)N1 (centres undefined)	?	-1.4%	0.8%	-0.3%
N#Cc1cccc(-c2c(C(=O)NCCc3ccc(Cl)cc3)nc3sccn23)c1	/	-25.3%	/	-25.7%
O=C1CCN(S(=O)(=O)c2ccc3c(c2)CCC3)CCCC(c2nc(-c3cccnc3)no2)CCN1 (centres undefined)	i	?	2.7%	35.5µM*
O=C(c1ccccc1)N1CCCC(n2cc(-c3nc(-c4ccccc4)no3)nn2)C1 (centres undefined)	?	?	12.6µM*	?
O=C(NCc1ccc(Cl)cc1)c1ccc2nnc(-c3cc(C(F)(F)F)cc(C(F)(F)F)c3)n2c1	/	?	/	14.1µM*
COCc1nc(C2CC(N)C2)cc(N(C)Cc2nc3ccccc3c(=O)[nH]2)n1 (centres undefined)	i	?	-0.9%	-9.6%
CC(C)OC(=O)N(C)Cc1cccc(N2CCN(C(=O)c3c(Cl)cccc3Cl)CC2)c1F	/	?	/	35.5µM*
O=C(c1cccc(Cl)c1)N1CCC(C(=O)N2CCC(c3nc4ncccc4[nH]3)C2)CC1 (centres undefined)	/	-13.6%	/	1.1%
O=C(NCc1ccccc1F)c1noc(-c2ccc3c(c2)OCO3)n1	31.6µM*	?	-5.0%	-21.5%
Cn1cnc2ccc(-c3ccncc3)nc2c1=O	i	79.4µM*	3.2%[70.6 µM]	?
CCN1C(=O)C2CC3(CCN(C(=O)CCc4nc5ccccc5[nH]4)CC3)CN2C1=O (centres undefined)	i	-7.7%	4.3%	-11.5%
O=C(c1cccnc1)N1CCCC(n2cc(-c3nc(-c4ccccc4)no3)nn2)C1 (centres undefined)	i	-39.7%	?	?
COc1cccc([S+](=O)([O-])NC[C@@H]2CC[C@H]3C[C@@H]2C3(C)C)c1	i	?	8.5%[70.6 µM]	100µM*
COc1ccc(CCC(=O)N2CCCCCC2c2nc(-c3cccnc3)no2)cc1 (centres undefined)	/	?	/	-28.8%
Cc1ccccc1N(C)C1CN([S+](=O)([O-])c2cccs2)C1	i	?	-7.0%[70.6 µM]	79.4µM*
CC(C)(C)CC(=O)N1CCN2C(=O)c3cc(-c4ccccc4)ccc3NC(=O)[C@H]2C1	i	?	-0.8%[70.6 µM]	100µM*
COc1ccccc1C(=O)Nc1cc(C2CC2)nn1-c1ccccc1	/	22.4µM*	/	?
O=C(N[C@H]1CO[C@H]2[C@@H]1OC[C@@H]2Nc1nccc(-c2cccs2)n1)c1ccccc1	i	?	?	79.4µM*
CN1CCCN(S(=O)(=O)c2ccc(C(F)(F)F)cc2)c2ccccc21	i	?	-2.9%	39.8µM*
O=C(CCC1CCCC1)N1CCC2(CC1)CC(N(Cc1ccccc1)C1CC1)CCO2 (centres undefined)	i	?	-1.4%	?
O=C(Cc1c[nH]c2ncc(-c3ccc(Oc4ccccc4)cc3)cc12)NCc1cccnc1	i	?	?	39.8µM*
SMILES	FLuc inh	NIH3T3 tox	NPR1 antag	HEK293 tox
CC(c1ccccc1)N1CCN(c2cccc(CN(C)[S+](C)(=O)[O-])c2F)CC1 (centres undefined)	/	?	/	79.4µM*
CC(C)(C)CCN1CC(Oc2cccc(C(=O)N3CCOCC3)c2)C1	i	?	14.7%	?
NCc1ccccc1-c1ccc(OC(F)(F)F)cc1	/	?	/	56.2µM*
Cc1nn(Cc2ccccc2)c(C)c1[C@@H]1C=C[C@@H](NC(=O)c2ccc(F)c(Cl)c2)C1	i	?	?	28.2µM*
COCCn1c(=O)c(C(=O)N2CCN(C(=O)c3ccc(Cl)nc3)CC2)nc2cccnc21	/	0.3%	/	i
COCCn1cnc2ccc(Nc3ccc(C(F)(F)F)cc3)nc2c1=O	i	?	-13.4%[70.6 µM]	?
O=C1CN(Cc2cccc(-c3ccsc3)c2)CCN1c1cc(Cl)ncn1	i	?	-11.5%	79.4µM*
Cc1cc(C)cc(-c2ccc(CN3CCCC(NC(=O)Nc4ccccc4)C3)cc2)c1 (centres undefined)	/	10µM*	/	?
O=C(NC1CC1)c1ccccc1OC1CN(Cc2cccc(F)c2)C1	i	-27.9%	-7.9%	?
Cc1ccccc1C(=O)N1CCCC(C(=O)N2CCC(N3Cc4cccn4C3=O)CC2)C1 (centres undefined)	/	-6.0%	/	i
COc1ccc(F)cc1-c1cccc(C(=O)NCC(=O)NCCc2ccccc2)c1	/	-26.7%	/	?
CC(C)CNC(=O)c1cc(-c2ccc(F)cc2)c2nncn2n1	/	44.7µM*	/	?
Cc1c(Cl)cccc1NC(=O)c1cnc(-c2ccccc2)nc1-c1ccncc1	i	35.5µM*	?	?
Cc1ccc(CNC(=O)c2cc3c(N(C)Cc4ccccc4)nc(C)cn3n2)cc1	i	?	7.2%	?
CCC(CC)n1c(=O)n(Cc2cc(C(C)C)no2)c2cc(C(=O)O)cnc21	i	79.4µM*	2.5%	-22.6%
OCCC1CN(c2nc(-c3ccccc3)nc3c2CCC3)CCN1C1CCCC1 (centres undefined)	i	?	1.2%	?
Cc1ccc2nc(C3CCCN(Cc4ccccc4)C3)[nH]c(=O)c2c1 (centres undefined)	i	?	2.8%[70.6 µM]	63.1µM*!
Cc1cccc(-c2noc([C@@H]3C[C@@H](O)CN3C3CCOCC3)n2)c1	25.1µM*	-28.6%[174 µM]	-5.9%[70.6 µM]	?
Fc1ccccc1CNC[C@H]1Cn2cc(-c3ccccc3)nc2CO1	63.1µM*	-27.6%[138 µM]	3.4%[70.6 µM]	?
O=C(NC[C@H]1O[C@H](Cc2cc(-c3ccc(F)cc3)on2)CC[C@@H]1O)NC1CCCCC1	70.8µM*	89.1µM*	10µM*	?
Cc1nn(-c2ccccc2)c2c1C(C1CC1)N(C1CCN(C(=O)c3cccc(C(F)(F)F)c3)C1)C2=O (centres undefined)	/	-26.6%	/	-30.8%
CC(C)NC(=O)N1CCCN(c2ccc3nnc(-c4ccccc4)n3n2)CC1	/	-5.0%	/	1.3%
C#CCNC(=O)c1ccc2nnc(-c3cncc(Cl)c3)n2c1	/	1.8%[138 µM]	/	i
O=C(c1cccc(-c2ccccn2)c1)N1CCN(C(=O)C2CC2)CC1	/	-11.9%[138 µM]	/	-13.4%[172 µM]
O=C(NC1CC1)c1ccccc1OC1CN(Cc2cccc(C(F)(F)F)c2)C1	i	?	-23.8%	31.6µM*
COc1ccc(-c2cc(N3CCCC(NC(=O)c4sccc4C)C3)n[nH]2)cc1 (centres undefined)	25.1µM*	-25.5%	-12.7%	?
